ALDH1A1 inh: blocks purified human ALDH1A1 activity | AID 1030 | 220,000 tested, 7.3% active | Purified ALDH1A1, NADH fluorescence, propionaldehyde substrate | Potency, µM (series often up to 75.3 µM), inactives show at the highest dose activity, negative = inhibition, actives largely listed as inhibitors | P00352; active means well fitted inhibition curve with a large enough effect, not every such curve was filed as active; inconclusive means small, poorly fitted or top-dose-only effect, or another doubt; inactive means no such curve, though single readings can be large or run the other way;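 further: potency means the concentration at half of the fitted maximal effect; plate controls were no enzyme wells and a reference inhibitor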
Target sequence (P00352 whole entry, looked up): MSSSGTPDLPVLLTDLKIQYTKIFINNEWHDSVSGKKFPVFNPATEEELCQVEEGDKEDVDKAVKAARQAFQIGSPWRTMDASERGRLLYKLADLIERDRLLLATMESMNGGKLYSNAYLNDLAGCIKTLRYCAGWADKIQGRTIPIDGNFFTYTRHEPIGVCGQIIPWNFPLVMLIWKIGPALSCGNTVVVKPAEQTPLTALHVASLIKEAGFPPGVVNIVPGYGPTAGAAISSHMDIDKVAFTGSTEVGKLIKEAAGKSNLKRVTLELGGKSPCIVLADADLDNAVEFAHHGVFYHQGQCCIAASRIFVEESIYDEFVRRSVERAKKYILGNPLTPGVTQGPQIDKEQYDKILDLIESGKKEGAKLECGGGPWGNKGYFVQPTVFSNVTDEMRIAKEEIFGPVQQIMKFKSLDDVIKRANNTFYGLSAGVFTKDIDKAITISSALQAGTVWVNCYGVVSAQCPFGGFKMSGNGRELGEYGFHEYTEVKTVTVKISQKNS
Sfp inh: blocks B. subtilis Sfp PPTase activity; Q9F4F7; Biochemical Sfp PPTase activity, qHTS; Potency, µM, for inactives: largest response in the series, negative = inhibition, hits mostly inhibitors; 310,000 tested, 3.5% active;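 further: the enzyme is Sfp with the accession as filed and its product quenches rhodamine fluorescence; potency means the concentration at half of the fitted maximal effect; 0% = enzyme reaction without inhibitor and -100% = no enzyme wells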
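Fluorescence-quenching assay: 15 nM Sfp-PPTase preincubated 15 min at room temperature with compound, then 5 uM rhodamine-CoA and 12.5 uM BHQ-2-labelled YbbR peptide added. Fluorescence (ex 525/em 598 nm) read at start and after 30 min; difference gives rate.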
NPSR antagonist: neuropeptide S receptor (human) antagonism, cAMP; Q6W5P4; CHO-NPSR cells, cAMP TR-FRET, antagonist mode; AID 1461; Potency, µM (series often up to 38.3 µM), for inactives: at the highest dose activity change, negative = inhibition, most hits filed as inhibitors; 220,000 tested, 1% active; further: potency means the concentration at half of the fitted maximal effect; nearly all actives have a fitted effect of over 50% in size
Coupling enz: coupling enzyme interference in Giardia aldolase counter-screen; coupling enzyme system counterscreen, AmpLite Red fluorescence; 290,000 tested, 0.67% active; AID 2472; activity change, negative = inhibition, % at 58.2 µM, hits read low; in the data active means activity change below about -30%
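Fluorescence at 525 nm excitation and 598 nm emission measured inhibition of the coupled detection system without aldolase. Compounds (at 57.5 uM final) were preincubated 10 min at room temperature with coupling enzyme reagent before a 20 min substrate/AmpLite Red step.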
RGS12 GoLoco inh: blocks human Gai1 binding to RGS12 GoLoco peptide, red readout; P63096; Gai1:RGS12 GoLoco peptide FP, rhodamine, 10 min; Potency, µM (top dose mostly 61.6 µM), for the others: at the top dose activity, negative = inhibition, hits mostly inhibitors; 230,000 tested, 0.44% active; AID 880; active means well fitted inhibition curve with a large enough effect, not every such curve was filed as active; inactive means no such curve, though single readings can be large or run the other way; further: potency means the concentration at half of the fitted maximal effect; nearly all actives have a fitted effect of over 30% in size
JMJD2E inh: inhibitors of human JMJD2E histone demethylase; JMJD2E catalytic domain, FDH-coupled NADH fluorescence (FDH is formaldehyde dehydrogenase); AID 2147; B2RXH2; 230,000 tested, 1.6% active; Potency, µM (doses to about 57.1 µM), inactives show at the top dose activity change, negative = inhibition, hits mostly inhibitors; active means well fitted inhibition curve with a large enough effect, not every such curve was filed as active; inconclusive means small, poorly fitted or top-dose-only effect, or another doubt; inactive means no such curve, though single readings can be large or run the other way;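 further: potency means the concentration at half of the fitted maximal effect; 0% = wells with enzyme and -100% = buffer wells without enzyme; nearly all actives have a fitted effect of over 50% in size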
An asterisk follows results filed as active; ? = inconclusive; · = no result given; [ ] = another dose, or the depositor's remark. The list is not random: actives were taken first. Their share in the collection is about 8.5%. Unless noted, the call rests on the fitted dose curve; in most records, active means well fitted curve in the direction sought with a large enough effect; inconclusive means small, poorly fitted or top-dose-only effect, or another doubt; inactive means no such curve, though single readings can be large; an effect the other way counts as inactive or inconclusive. Unless noted, on the % scale 0 is the no-effect control and ±100 the full control effect.

SMILES | ALDH1A1 inh | Sfp inh | NPSR antagonist | Coupling enz | RGS12 GoLoco inh | JMJD2E inh
COCCNc1nnc(SCC(=O)c2ccc3c(c2)OCO3)s1 | ? | ? | -20%[46.1 µM] | 2 | -5% | -7%
Cc1c(NC(=S)NC(=O)c2sc3ccccc3c2Cl)cccc1C(=O)O | 25µM* | -15% | -39% | 21 | 26% | ?
Cn1ncc(Cl)c1C(=O)N/N=C/c1ccccn1 | 6% | ? | 17% | -53* | -3% | -2%
Cc1noc(C(=O)Nc2ccc3c(c2)OCO3)c1Cl | -6% | 13% | 1%[46.1 µM] | -3 | 6% | -5%
Cc1ccccc1NC(=S)NC(NC(=O)c1ccco1)C(Cl)(Cl)Cl (configuration not stated) | 9.5µM* | -6% | 7% | 1 | 8% | -6%
NC(=O)C1(NC(=O)[C@@H]2CC3(CC(c4cccc(NC(=O)c5cc([N+](=O)[O-])cc([N+](=O)[O-])c5)c4)=NO3)CN2C(=O)c2ccccc2)CC1 (some centres not stated) | ? | 79µM* | -6%[46.1 µM] | -1 | 3% | -4%
COc1ccc(O)c(/C=N/c2sc(C)c(C)c2C#N)c1 | 10µM* | ? | -16%[46.1 µM] | 0 | -3% | -21%
O=c1cc[nH]c(=S)[nH]1 | -4% | 45µM* | · | 0 | 1% | 6%
CC(C)(C)C(=O)C(Cl)C(=O)Nc1ccccc1 (configuration not stated) | · | 45µM* | -20% | 6 | -3% | 5%
O=C(O)CCC(=O)NNc1ncnc2ccccc12 | -3% | 56µM* | 17% | -1 | 0% | ?
CCC(C(=O)N1CCCCCC1)n1nc(C)n2c(cc3occc32)c1=O (configuration not stated) | · | 8% | · | 0 | · | ·
O=C(NCc1cccnc1)c1ccc(-c2ccc(Cl)cc2)o1 | ? | 6% | -17% | -1 | 14% | ?
Cc1cc(=O)n(C2CCS(=O)(=O)C2)[nH]1 (configuration not stated) | 23% | -4% | -21% | 0 | 10% | 22µM*
COc1ccc(CN(CC2CCCO2)C(=O)c2cc3sccc3n2C)c(OC)c1 (configuration not stated) | 11µM* | 5% | -37% | -1 | 12% | -1%
O=C(O)c1ccc(-c2ccccc2)[nH]c1=O | · | 3% | 0% | 5 | 9% | ?
OCC1O[C@@H](OC2C(O)C(CO)O[C@@]2(CO)O[C@@H]2OC(CO)C(O)C(O)C2O)C(O)C(O)C1O (some centres not stated) | 1% | 4% | · | -2 | 3% | 3%
CCCCN1C(=O)C(=O)N(CC(=O)N2N=C3/C(=C/c4ccco4)CCCC3C2c2ccco2)C1=O (configuration not stated) | 161% | 45µM* | -29% | 0 | 9% | -5%
COc1cc(N)c(Cl)cc1C(=O)OCC(=O)N1CCCC1 | · | 12% | · | -3 | · | ·
CCc1c(C)nc2ncnn2c1N1CCCC(C(=O)Nc2ccc(NC(C)=O)cc2)C1 (configuration not stated) | 13µM* | 11% | -2%[46.1 µM] | · | 1% | -10%
COc1cc2cc(C(c3nnnn3C3CCCC3)N3CCc4ccccc43)c(=O)[nH]c2cc1OC (configuration not stated) | -11% | -10% | ? | -6 | 4% | ?
Oc1c(Br)cc(Cl)cc1C=Nc1ccc(N2CCOCC2)cc1 | -3% | -5% | 13% | -8 | 217% | 6%
Cc1ccc(C)c(NC(=S)NNC(=O)c2csc(C(C)C)c2)c1 | 13µM* | 4% | -5% | 1 | 4% | 12%
O=C(NCc1cc(F)ccc1F)C1CCC(=O)N(C2CCCCCC2)C1 (configuration not stated) | · | 11% | · | · | · | ·
CN(CC(=O)Nc1ccc(Cl)cc1)C1CCCCC1 | · | 21% | · | 2 | · | ·
Cc1ccccc1/C=N/n1c(-c2cc(-c3ccccc3)n[nH]2)n[nH]c1=S | · | 56µM* | -31% | 0 | 2% | -2%
SMILES | ALDH1A1 inh | Sfp inh | NPSR antagonist | Coupling enz | RGS12 GoLoco inh | JMJD2E inh
COc1ccc(CC(=O)Nc2ncc([N+](=O)[O-])s2)cc1OC | 20µM* | 25µM* | 17% | 11 | 9% | 0%
O=C1ON=C(c2ccccc2)/C1=C/c1ccc(OS(=O)(=O)c2ccccc2)cc1 | 11µM* | -27% | 6.3µM* | 3 | -8% | ?
CC1CN(C(=O)CCC(=O)NCCCN2CCN(Cc3ccccc3)CC2)c2cc(Cl)ccc2O1 (configuration not stated) | · | 11% | · | · | · | ·
Cc1cc(C)n2nc(SCC(=O)N/N=C/c3ccccn3)nc2n1 | -4% | 56µM* | 14% | 1 | -1% | ?
CC(=O)Nc1ccc(Nc2nc3ccccc3n3cnnc23)cc1 | · | 9% | · | 6 | · | ·
CN1CCc2c(sc(N)c2C(=O)O)C1 | ? | 28µM* | 13% | -7 | -5% | ?
O=C(O)c1cc(-c2ccc(/C=N/N3C(=O)C4C5C=CC(CC5)C4C3=O)o2)ccc1Cl (configuration not stated) | 11µM* | 9% | 0% | -2 | 15% | ?
Cn1c(N)c(C(=O)NCc2ccccc2Cl)sc1=S | ? | -29% | -1%[46.1 µM] | 1 | 10% | 1%
COc1cc(/C=N/OCC(=O)Nc2ccc(OC(F)F)cc2)ccc1OCc1ccccc1 | -2% | 19% | -15% | -1 | 9% | -17%
CCN(CC)C(=O)/C(C#N)=C/c1cc(O)c(O)c([N+](=O)[O-])c1 | · | ? | · | · | 2% | ·
COCCn1c(-c2ccc(OC)cc2)cnc1N | -5% | 4% | -7%[46.1 µM] | -1 | 4% | -1%
O=C(CCNc1ccc(Br)cc1)c1cccc([N+](=O)[O-])c1 | 0.63µM* | 5% | -16% | -1 | 15% | -9%
CCOC(=O)N1CCN(C2=CC(=O)OC23CCCCC3)CC1 | ? | -9% | -14%[46.1 µM] | 0 | -16% | 14%
Cc1nnc(SCC(=O)N2CC(=O)Nc3ccccc32)n1C | 6% | 10% | -4%[46.1 µM] | 1 | 10% | -2%
Cc1ccc(C)c(C(C)NC(=S)NCc2ccc(F)cc2)c1 (configuration not stated) | · | 19% | · | 0 | · | ·
COc1ccccc1-c1nccc(NCc2cccs2)n1 | ? | 79µM* | · | 0 | -5% | ·
O=C(CCN1CCC(c2ccccc2)C1)c1cccs1 (configuration not stated) | 0.13µM* | -20% | -11%[46.1 µM] | 1 | -5% | 0%
COc1ccc(C(=O)NC=C2C(=O)OC(C)(C)OC2=O)cc1 | 13µM* | 5% | 17% | -3 | 10% | 9%
CC(/C=N/NC(=O)c1n[nH]c2c1CCC2)=C\c1ccccc1 | 3% | 7% | ? | 5 | 7% | 3%
